Assay results as given in PubChem BioAssay AID488856 (Sanford-Burnham Center for Chemical Genomics, 2010).
Hit rate of the full screen: of about 1,400 compounds, about 50 (4%) were called active.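 The calls were made as follows: active = mean inhibition across replicates above about 26% (limit read from the data); inactive = the rest.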 The list is a sample of the results.

molecular target: Caspase-3 (Homo sapiens) (UniProt P42574); experiment: CASP3 inhibitor validation, counterassay for project on UBE2N polyubiquitination blockers, biochemical, one dose (AID 488856); settings: Recombinant caspase-3, Caspase-Glo 3/7 luminescence, 60 min; at 20 µM; stronger effect = higher value;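 also: plate controls were DMSO with caspase-3 for no effect and DMSO wells lacking enzyme for full effect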
Sequence (P42574 whole entry, looked up): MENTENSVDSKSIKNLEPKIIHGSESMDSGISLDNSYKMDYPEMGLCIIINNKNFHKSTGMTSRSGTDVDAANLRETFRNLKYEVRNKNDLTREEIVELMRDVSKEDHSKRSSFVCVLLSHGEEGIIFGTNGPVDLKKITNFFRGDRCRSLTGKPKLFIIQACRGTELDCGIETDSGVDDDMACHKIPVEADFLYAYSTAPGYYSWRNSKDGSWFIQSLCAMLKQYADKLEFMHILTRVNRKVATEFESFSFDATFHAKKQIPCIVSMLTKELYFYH

Structure (SMILES)	inhibition
COC(=O)c1cc(-c2cccs2)nc2ccccc12	-2.9% (inactive)
COc1ccc(-c2nnc3ccc(SCc4ccccc4)nn23)cc1	-6.5% (inactive)
CN(C)CCCN(C(=O)c1ccc(S(=O)(=O)N2CCCCCC2)cc1)c1nc2ccc(Br)cc2s1	0.1% (inactive)
CC(=O)NC(=S)NNC(=O)c1ccc(Br)cc1	6.4% (inactive)
CSCCC(NC(=O)c1ccc(Cl)cc1Cl)C(=O)NNC(=O)c1csc(N2CCOCC2)n1 (configuration not stated)	1.1% (inactive)
CC1(C)Cc2ccccc2-c2[nH]c(=S)[nH]c(=O)c21	2.3% (inactive)
CCCCN(C)CCCNC(=O)c1cc(-c2cccs2)nc2ccccc12	-3.7% (inactive)
c1ccc(C[C@H]2CNCCN2CCC23CC4CC(CC(C4)C2)C3)cc1	-0.9% (inactive)
CN(C)CC(O)COc1ccc(C(C)(C)c2ccc(OCC(O)CN(C)C)cc2)cc1 (configuration not stated)	3.6% (inactive)
CN1CCN(CCCNC(=O)c2ccc(/C=C3\Oc4ccccc4N(Cc4ccc(Cl)cc4)C3=O)cc2)CC1	-0.4% (inactive)
O=C(CCCCCn1c(=O)[nH]c2ccccc2c1=O)NCCc1c[nH]c2ccccc12	-2% (inactive)
CCCC[C@@H]1CN=C(N)N1CCc1cc(C(F)(F)F)cc(C(F)(F)F)c1	0.9% (inactive)
CCOC(=O)[C@@H]1[C@H]2COc3cc(OC)ccc3[C@H]2N2C(=O)N(c3ccc(F)cc3)C(=O)[C@]12C	3.4% (inactive)
Cc1nc(N2CCN(c3ccccn3)CC2)c2c(C)c(C(=O)Nc3ccc(F)cc3)sc2n1	-2.6% (inactive)
Cc1cccc(-n2cnc(C(=O)NNC(=S)Nc3ccccc3)c2)n1	0% (inactive)
CCN(CC)CCC(c1cc(OC)c(OC)c(OC)c1)c1c(OC)cc(OC)c2c(-c3ccccc3)cc(=O)oc12 (configuration not stated)	-2% (inactive)
CCOC(=O)c1cccc(NS(=O)(=O)c2c(C(=O)N3CCCCCC3)c(C)n(C)c2C)c1	-2.7% (inactive)
C#CCOCCOCCOCCNc1nc(N2CCN(C(=O)[C@H](CCCCN)n3cc([C@@H](N)C(C)CC)nn3)CC2)nc(N2CCN(C(=O)[C@H](Cc3ccc(O)cc3)n3cc([C@@H](N)C(C)CC)nn3)CC2)n1 (some centres not stated)	-3.4% (inactive)
CN(C(=O)CN(CCO)CC(=O)N(C)C(C)(C)Cc1ccccc1)C(C)(C)Cc1ccccc1	-0.1% (inactive)
Cc1ncc(CO)c(/C=N/NC(=O)c2cccc(S(=O)(=O)N3CCCC3)c2)c1O	-0.5% (inactive)
Cc1ccc(N(C(=O)c2snc(C(N)=O)c2N)C(C(=O)NCC2CCCO2)c2c[nH]c3ccccc23)cc1 (configuration not stated)	0.8% (inactive)

Structure (SMILES)	inhibition
CCOC(=O)c1ccc(NC(=O)c2nc[nH]c2C(=O)NCc2ccccc2)cc1	1.9% (inactive)
CCCCCCCCCCOC(=O)Cn1c(COc2cccc(OC)c2)[n+](C)c2ccccc21	3.3% (inactive)
CCOC(=O)C1=C(c2ccccc2)O/C(=C(/C(=O)OC)C(F)(F)F)S1	1.4% (inactive)
CCOCCCNC(=O)c1cn(CC(C)C)c(=O)c2c1c1ccccc1n2C	-2.3% (inactive)
CCN1CCN(CCNC(=O)c2ccc(/C=C3/Sc4ccccc4N(Cc4cccc(C)c4)C3=O)cc2)CC1	2.4% (inactive)
CCOc1ccc(N(C(=O)c2snc(C(N)=O)c2N)C(C(=O)NCC2CCCO2)c2c[nH]c3ccccc23)cc1 (configuration not stated)	-4.2% (inactive)
CC(=O)Nc1ccc(NC(=O)c2sc3nc4c(c(-c5ccc(C)cc5)c3c2N)CCC4)cc1	4.6% (inactive)
N#Cc1c(-c2ccc(Cl)cc2)c2c([nH]c1=S)CCCC2	-1.9% (inactive)
Cc1cc(C)c(NC(=O)C[N+](C)(C)CC(O)COc2cccc3ccccc23)c(C)c1 (configuration not stated)	-2.3% (inactive)
CCN(CC)CCNC(=O)c1ccc(NC(=O)c2cc(-c3ccncc3)nc3ccccc23)cc1	-3.4% (inactive)
CCN(CC(=O)NCc1cccs1)C(=O)c1cccc(S(=O)(=O)Nc2ccccc2OC)c1	-1.4% (inactive)
CCOc1ccc2nc(N(CCCN(C)C)C(=O)c3ccc(C(=O)c4ccccc4)cc3)sc2c1	3.4% (inactive)
Cn1c(C(=O)NCCCN2CCN(c3cccc(Cl)c3)CC2)cc2c(=O)n(C)c3ccccc3c21	1.8% (inactive)
Cc1ccc(NC(=O)c2cnc(SCC(=O)NCC3CCCO3)n(C)c2=O)cc1 (configuration not stated)	96.8% (active)
COc1ccc(C(CNC(=O)c2cccc(NS(=O)(=O)c3ccc(C)c(F)c3)c2)N2CCCC2)cc1 (configuration not stated)	0.9% (inactive)
NC(N)=N/N=C/c1ccc(OCc2ccc(Cl)cc2Cl)cc1	-1.8% (inactive)
COc1ccc(N(C(=O)c2snc(C(N)=O)c2N)C(C(=O)NC2CCCC2)c2ccco2)cc1OC (configuration not stated)	-0.3% (inactive)
OCCNc1nc(Nc2ccc(Cl)c(Cl)c2)nc2ccccc12	-0.1% (inactive)
CCCOc1ccc(Cl)cc1Nc1nc(NCCO)nc(N2CCCC2)n1	6.6% (inactive)
C#CCOCCOCCOCCNc1nc(N2CCN(C(=O)C(Cc3ccc(O)cc3)n3cc(C(N)CC(C)C)nn3)CC2)nc(N2CCN(C(=O)C(Cc3ccc(O)cc3)n3cc(C(N)C(C)CC)nn3)CC2)n1 (configuration not stated)	0.7% (inactive)
CCOC(=O)N1CCN(C(=O)Cc2ccc(-n3c(=S)[nH]c4ccccc4c3=O)cc2)CC1	-0.5% (inactive)
